In PubChem BioAssay AID602382 (Sanford-Burnham Center for Chemical Genomics, 2012):
Some of the results follow. Values without a mark were called inactive. How the calls were made is not given here.

Assay: beacon detection-step fluorescence artefacts – biochemical, fluorescent molecular beacon, artefact control for DNMT1 inhibitor project, dose response (AID 602382)
Conditions: spectral interference counter-screen

| SMILES | IC50 |
| --- | --- |
| Cc1ccc(/C=C/C(=O)Nc2ccc([N+](=O)[O-])c(NC(=O)/C=C/c3ccc(C)o3)c2)o1 | > 99 µM |
| COc1ccc(Br)cc1/C=N/Nc1ccc(S(=O)(=O)Nc2ccccc2C(=O)O)cc1[N+](=O)[O-] | > 99 µM |
| Cc1ccccc1NC(=O)CN1C(=O)N/C(=C\c2cccn2-c2cccc(C(=O)O)c2)C1=O | > 99 µM |
| O=C(Oc1ccc(-c2nc(-c3ccccn3)no2)cc1)c1ccccc1 | > 99 µM |
| NC(CSC(c1ccccc1)(c1ccccc1)c1ccc(-c2ccccc2)cc1)C(=O)O (stereo not given) | > 99 µM |
| COc1ccc(Cc2nnc(NC(=O)Cc3cccs3)s2)cc1 | > 99 µM |
| O=C(COc1ccc(/C=N/NC(=O)c2ccc(O)cc2)cc1)Nc1ccc([N+](=O)[O-])cc1 | > 99 µM |
| COc1ccc(C(=O)/C=C/c2ccc(-c3ccccc3)cc2)cc1CSCC(=O)O | > 99 µM |
| O=C(CSc1nc2ccccc2c(=O)[nH]1)Nc1nc(-c2ccc(Br)cc2)cs1 | > 99 µM |
| CCOC(=O)C(NC(=O)CC(C)C)(Nc1sc2c(c1C(N)=O)CCCC2)C(F)(F)F (stereo not given) | > 99 µM |
